RVFV N-RNA FP: RVFV nucleocapsid-RNA interaction inhibition; P21700; RVFV N-RNA binding, fluorescence polarization; active compounds read low; % bound, % (test concentration not listed); hit rate 0.1% among 20,000; AID 651828; in the data active = % bound below about 75%
Target sequence (P21700 whole entry, looked up): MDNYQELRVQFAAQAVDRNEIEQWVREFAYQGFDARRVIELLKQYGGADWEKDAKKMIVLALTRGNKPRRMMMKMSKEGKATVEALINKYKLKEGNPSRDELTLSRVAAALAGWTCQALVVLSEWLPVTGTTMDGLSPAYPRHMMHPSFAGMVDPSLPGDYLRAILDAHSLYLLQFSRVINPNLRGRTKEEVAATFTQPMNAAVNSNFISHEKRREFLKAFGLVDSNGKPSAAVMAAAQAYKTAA
* = called active by the depositor; ! = repeats disagree. Shown is part of a subset that was picked to be rich in hits.

SMILES | RVFV N-RNA FP
Cc1ccc2nsnc2c1S(=O)(=O)NC12CC3CC(CC(C3)C1)C2 | 100
Nc1c(C(=O)N/N=C/c2ccc3c(c2)OCO3)cnn1-c1ccccc1 | 96
CNC(=S)NNS(=O)(=O)c1ccc2ccccc2c1 | 95
COc1ccc(C2C3CCc4ccccc4C3=NN2C(=O)CN2CCOCC2)cc1 (stereo not given) | 88
OCCN=Cc1[nH]c2ccccc2c1O | 55*
COC(=O)COc1ccc2c(=O)c(-c3ccc4c(c3)OCCO4)c(C)oc2c1 | 96
O=C(O)CCCN1CCN([C@H](c2ccccc2)c2ccc(Cl)cc2)CC1 | 104
O=C(CCCN1CCC(O)(c2ccc(Cl)cc2)CC1)c1ccc(F)cc1 | 101
O=C(NCCc1cn2c(n1)SCC2)c1ccc(-c2ccccc2)cc1 | 97
COc1cc(/C=C/C(=O)Nc2c3c(nn2C(C)(C)C)CSC3)cc(OC)c1OC | 98
CCOc1ccc(NC(=O)CSc2ccnc3c2c(=O)n(C)c(=O)n3C)cc1 | 91
C#CCOc1ccc2ccccc2c1CO | 90
CC(C)Oc1ccc(C2CC(=O)Nc3sc(C(=O)c4ccco4)c(N)c32)cc1 (stereo not given) | 97
C=CCN=Cc1c(O)[nH]c2ccccc12 | 94
COc1cccc(-c2nc(SCN3C(=O)c4ccccc4C3=O)[nH]c(=O)c2C#N)c1 | 96
Cc1ccc2c(CC(=O)NC3CCCC3)coc2c1 | 93
CCCCc1cc(=O)oc2c(CN(C)C)c(O)ccc12 | 92
CN(C)Cc1c(O)ccc2c1O/C(=C\c1ccccc1)C2=O | 48*
CCc1ccc(S(=O)(=O)NCc2cn3ccsc3n2)cc1 | 95
CCNC(=O)CC1S/C(=N\N=C\c2ccc(C)o2)NC1=O (stereo not given) | 95
Cc1ccc(C(=O)Nc2ccc(S(=O)(=O)O)c3cc(S(=O)(=O)O)cc(S(=O)(=O)O)c23)cc1NC(=O)c1cccc(NC(=O)Nc2cccc(C(=O)Nc3cc(C(=O)Nc4ccc(S(=O)(=O)O)c5cc(S(=O)(=O)O)cc(S(=O)(=O)O)c45)ccc3C)c2)c1 | 6.7*!
Cc1ccc(C)c2c1sc(=NC(=O)c1ccc(C#N)cc1)n2C | 88
C=CCN(CC=C)C(=O)/C=C/c1ccccc1 | 102
C=CCn1c(O)c(C=Nc2cccc(C)c2)c(=O)[nH]c1=S | 91
NC(CO)C(=O)N/N=C/c1ccc(O)c(O)c1O (stereo not given) | 51*
SMILES | RVFV N-RNA FP
NC(=O)CSc1nc2ccc(Cl)cc2[nH]1 | 100
CCOc1ccc(S(=O)(=O)N2CCN(Cc3ccc4c(c3)OCO4)CC2)c2ccccc12 | 98
COc1ccccc1-c1nc(-c2cccc(Br)c2)no1 | 95
COc1cc(NC(C)CCCN)c2ncccc2c1 (stereo not given) | 95
O=C1c2cccc3c(Cl)ccc(c23)C(=O)N1c1ccccn1 | 89
CCCc1c(C)c(C#N)c2[nH]c3ccccc3n2c1=O | 94
CC(C)(C)c1cc(N)ncn1 | 102
CCOC(=O)CSc1nc2c(c(=O)n1-c1ccccc1)C(=O)C1COC(C)(C)CC1=N2 (stereo not given) | 92
CC1CCN(CCCC(=O)c2ccc(F)cc2)CC1 | 96
Cn1c(O)c(C=NC(Cc2c[nH]c3ccccc23)C(=O)O)c(=O)n(C)c1=O (stereo not given) | 107
O=C(CN1C(=O)c2ccccc2C1=O)NCc1ccccc1 | 96
CCn1c(=NC(=O)c2ccco2)sc2cc(Cl)ccc21 | 94
CC(C)(C)NC(=O)COc1cc(N2CCOCC2)c2ccccc2c1Cl | 94
COc1cccc(N2C(=O)/C(=C\N3CCCCC3)C(=O)NC2=S)c1 | 92
O=C(CCCN1CCC2(CC1)C(=O)NCN2c1ccccc1)c1ccc(F)cc1 | 56*!
CC(C)Cn1c(N)c(C(=O)NCc2ccc3c(c2)OCO3)c2nc3ccccc3nc21 | 96
COC(=O)C1=C(C)NC(=S)NC1/C=C/c1ccccc1 (stereo not given) | 96
CCc1ccc(NC(=O)CSc2nnc3[nH]c(=O)ccn23)cc1 | 91
O=C1c2ccc3c4c(ccc(c24)C(=O)N1c1nccs1)C(=O)N(c1nccs1)C3=O | 86
O=C(O)c1ccc(-c2ccccc2)cc1 | 96
CC1CN(c2ccccc2)c2nc3c(c(=O)n(C)c(=O)n3C)n2C1 (stereo not given) | 100
NC(=O)c1ccccc1NC(=O)c1ccccc1 | 107
COCCNC(=S)c1ccc(N(C)C)cc1 | 95
O=C(CSc1nc(=O)n(CCN2CCOCC2)c2c1CCC2)NCc1ccccc1 | 99
CC1CCN(CC(=O)NCc2ccccc2)CC1 | 95
SMILES | RVFV N-RNA FP
O=C(NCCC1=CCCCC1)c1ccc2c(c1)OCCO2 | 112
COc1ccccc1CCN=C(N)NS(C)(=O)=O | 96
CC1=C(C(N)=O)C(c2ccccc2F)NC(=O)N1 (stereo not given) | 89
Cc1ccc(C)c2[nH]c(=O)c(CCNC(=O)C3CCCC3)cc12 | 99
O=C(CN1C(=O)S/C(=C\c2ccc(N3CCOCC3)o2)C1=O)Nc1ccccc1F | 120
CSc1cccc(NC(=S)N(C)C)c1 | 93
CC(=O)N(C1=C(O)c2ccccc2C(=O)C1=O)c1ccccc1 | 96
CCOC(=O)C1N=C2C(=[N+]([O-])C1N)COC(C)(C)/C2=N\O (stereo not given) | 95
CN(Cc1ccccc1)C(=O)CN(c1cccc(F)c1)S(C)(=O)=O | 94
CC(=O)Nc1ccc(NC(C)=O)c(C(F)(F)F)c1 | 92
CCOc1ccc(NC(=S)NCC2CCCO2)cc1 (stereo not given) | 92
Oc1[nH]c2ccccc2c1C=NCCN1CCOCC1 | 96
O=C(c1ccc(Br)cc1)N1CCN(c2ccc(N3CCCCC3)nn2)CC1 | 102
CCOC(=O)C(CC)Sc1nnc(-c2c[nH]c3ccccc23)n1CCOC (stereo not given) | 97
C=CCN(CC=C)C(=O)c1ccc(C)s1 | 98
CCOC(=O)c1c(NC(=O)c2ccc(Cl)s2)sc2c1CCN(C(C)=O)C2 | 100
Clc1ccccc1-c1nnc2sc(Nc3ccccc3)nn12 | 98
CCc1c(C)c2ccc(O)c(CN(C)C)c2oc1=O | 92
CC(=O)Nc1cccc(C(=O)N(C)c2ccccc2)c1 | 97
Cc1cc(C(=O)N(Cc2ccccc2)c2ccccc2)no1 | 90
CCCCOc1cccc2c1CCN(Cc1ccccc1)C2=O | 100
O=C1/C(=C/c2ccccc2)Oc2c1ccc(O)c2CN1CCOCC1 | 53*
